Experimental findings from PubChem BioAssay (NCATS) are described below.

Test [1] addresses Glucocorticoid receptor (Homo sapiens) (UniProt P04150). Nature of the test: qHTS assay for small molecule agonists of glucocorticoid receptor signaling (AID 588532; active = well fitted curve in the direction sought with a large enough effect in the signal ratio, with a control signal flat; the % refers to the signal ratio;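 note: 100% = dexamethasone at 0.1 µM and 0% = DMSO only wells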). The following applies: HeLa MMTV-bla, beta-lactamase ratio, agonist, 18 h; stronger effect = higher value; percent of dexamethasone control, DMSO zero. The essentials:
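Stimulation of a glucocorticoid response element-driven beta-lactamase gene was measured in HeLa cells. Responses were scaled between DMSO basal and 0.1 uM dexamethasone, then fitted for half-maximal stimulation.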

Test [2] has the same target. The test can be described thus: qHTS assay for small molecule antagonists of glucocorticoid receptor signaling (AID 588533; active = well fitted inhibition curve with a large enough effect in the signal ratio, with a control signal flat, not every such curve was filed as active; the % refers to the signal ratio;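 note: cells stimulated with 2 nM dexamethasone as agonist; % is set by controls: 0 for no effect and ±100 for the full control effect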). The following applies: HeLa MMTV-bla, GRE beta-lactamase ratio, antagonist mode, 18 h; series mostly up to 76.8 µM. The essentials:
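Antagonist-mode qHTS: compound titrations added to GRE-bla HeLa cells, then dexamethasone 2 nM final; 18 h, 37 C. CCF4 FRET fluorescence normalized to dexamethasone and DMSO; IC50 from Hill fit.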

A short description of test [3]: qHTS assay for small molecule antagonists of peroxisome proliferator-activated receptor delta signaling (AID 588535).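 Note: cells co-treated with a PPAR-delta agonist as stimulator during compound exposure.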 The conditions noted are these: HEK293T PPARd-UAS-bla, beta-lactamase FRET ratio, 18 h; 460 nm channel. In a few lines:
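Compounds tested in titration on PPAR-delta-UAS-bla HEK293T cells grown in charcoal/dextran-stripped serum (2%); beta-lactamase activity read via CCF4 emission at 460 and 530 nm.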

In test [4] the target is Peroxisome proliferator-activated receptor gamma (Homo sapiens) (UniProt P37231). Nature of the test: qHTS assay for small molecule agonists of peroxisome proliferator-activated receptor gamma signaling (AID 588536; active = well fitted curve in the direction sought with a large enough effect in the signal ratio, with a control signal flat, not every such curve was filed as active; the % refers to the signal ratio;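 note: 0% = DMSO basal wells and 100% = rosiglitazone at 2 µM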). The conditions noted are these: HEK293 PPARg-UAS-bla, beta-lactamase ratio, 16 h, percent of rosiglitazone response, DMSO as zero; series mostly up to 76.7 µM. In a few lines: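 Cells were plated and held 6–6.5 h at 37 C, then compounds were added as a titration series. After a further 16 h, CCF4 dye was loaded for 2 h at room temperature and emission at 460/530 nm recorded.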

Test [5] has the same target. The test can be described thus: qHTS assay for small molecule antagonists of peroxisome proliferator-activated receptor gamma signaling (AID 588537; active = well fitted inhibition curve with a large enough effect in the signal ratio, with a control signal flat, not every such curve was filed as active; the % refers to the signal ratio; note: potency is the fitted concentration of half-maximal effect). The conditions noted are these: HEK293 PPARg-UAS-bla, beta-lactamase ratio, antagonist mode; series mostly up to 76.8 µM. The essentials:
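HEK293 cells, PPAR-gamma-UAS-bla, 3000/well. Pre-incubation 6-6.5 h, 37 C. Compound titration with rosiglitazone 50 nM final, 16 h. CCF4 dye, 2 h RT, dual-emission fluorescence.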

Test [6] is described as follows: qHTS assay for small molecule agonists of retinoid X receptor alpha signaling (AID 588544). The following applies: HEK293T RXRa-UAS-bla, beta-lactamase reporter, 18 h; 530 nm emission.
Test [7] addresses Thyroid hormone receptor beta (Homo sapiens) (UniProt P10828). The test can be described thus: qHTS assay for small molecule agonists of thyroid hormone receptor beta signaling (AID 588545; calls by dose curve). The following applies: TR-UAS-bla GripTite HEK 293, beta-lactamase ratio, agonist mode, 18 h; series mostly up to 76.7 µM. In a few lines:
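Agonist-mode beta-lactamase reporter assay, HEK 293 cells, 2% charcoal/dextran FBS; cells plated 4 hrs, compound 18 hrs at 37 C, CCF4 2 hrs RT. Normalized to 10 nM T3 (100%) and DMSO (0%); Hill fit gives EC50, efficacy.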

Test [8] in a line: qHTS assay for small molecule antagonists of retinoid X receptor alpha signaling (AID 588546; active = well fitted inhibition curve with a large enough effect in the signal ratio, with a control signal flat, not every such curve was filed as active; the % refers to the signal ratio;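 note: cells stimulated with 9-cis-retinoic acid as agonist; % is set by controls: 0 for no effect and ±100 for the full control effect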). The conditions noted are these: HEK293T RXRa-UAS-bla, beta-lactamase ratio, antagonist mode; measured here: W530 green channel, cytotoxicity proxy. The essentials:
(§1)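 Beta-lactamase reporter inhibition, read as CCF4 fluorescence ratio (ex 405, em 460/530 nm) after 2 h at RT. HEK293T UAS-bla cells, 2500/well, were stimulated with 9-cis-RA at 500 or 100 nM final alongside test compound for 18 h at 37 C.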

The target in test [9] is Retinoic acid receptor RXR-alpha (Homo sapiens) (UniProt P19793). The test is described as above. The conditions noted are these: HEK293T RXRa-UAS-bla, beta-lactamase ratio, antagonist mode. In a few lines: as §1
A short description of test [10]: qHTS assay for environmental chemicals that activate the Aryl hydrocarbon Receptor (AhR) signaling pathway (AID 651777). Note: % of control where 0% means no effect; nearly all actives have a fitted effect of over 15% in size. The following applies: 1A2-DRE human hepatoma cells, luciferase, 24 h; activation: stronger effect = higher value. The essentials: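 Concentration–response screening used 1,200 1A2-DRE cells per well, 24 hr compound exposure (37 C, 5% CO2), and One-Glo luminescence as the AhR-driven CYP1A2 reporter signal.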

For test [11], the target named is Peroxisome proliferator-activated receptor alpha (Homo sapiens) (UniProt Q07869). The test can be described thus: qHTS assay for small molecule agonists of the peroxisome proliferator-activated receptor alpha (PPARalpha) signaling pathway (AID 651778). For max response: % of control where 0% means no effect. Note: potency is the fitted concentration of half-maximal effect. The following applies: PathHunter PPARalpha complementation, chemiluminescence, 6 h; max response: stronger effect = higher value. In a few lines: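 Cells plated at 2,000/well and held overnight at 37 C, 5% CO2, then compound added by pin tool for 6 hr; after PathHunter detection reagent and 60 min at room temperature, chemiluminescence from enzyme complementation was read.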

The nature of test [12]: qHTS assay for small molecule agonists of the antioxidant response element (ARE) signaling pathway measured by Nrf2-dependant transcriptional activity (AID 720636; active = well fitted curve in the direction sought with a large enough effect in the repeat runs; an effect the other way counts as inactive or inconclusive; note: % of control where 0% means no effect). The following applies: ARE-luc HepG2, Nrf2 luciferase reporter, 16 h; series mostly up to 92.4 µM. In a few lines:
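Attachment 6 hr at 37 C, then compound versus DMSO vehicle for 16 hr in ARE-luc HepG2 cells (1% dialyzed FBS); luminescence recorded 30 min after ONE-Glo addition at room temperature.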

A short description of test [13]: qHTS assay for small molecule agonists of the antioxidant response element (ARE) signaling pathway measured by Nrf2-dependant transcriptional activity - cell viability counter screen (AID 720653; active = well fitted curve in the direction sought with a large enough effect in the repeat runs; an effect the other way counts as inactive or inconclusive; note: % is set by controls: 0 for no effect and ±100 for the full control effect). The conditions noted are these: ARE-bla HepG2 viability, CellTiter-Glo ATP luminescence, 16 h; max response: stronger effect = lower value. The essentials: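 ARE-bla HepG2 cells (2,000/well) rested 5 hrs at 37C/5% CO2, then exposed to compounds in DMSO for 16 hrs. Viability was read in the same wells as intracellular ATP by luminescence, 30 min at room temperature after reagent addition.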

Test [14] can be described thus: qHTS assay for cell viability of HEK293 cells (AID 743288). Note: % is set by controls: 0 for no effect and ±100 for the full control effect; nearly all actives have a fitted effect of over 50% in size. The following applies: ATP luminescence (CellTiter-Glo), 18 h; max response: stronger effect = lower value. In a few lines:
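HEK293, 18 h, 37 C, ATP luminescence. Cells at 2,000/well were allowed at least 5 h to settle before dosing; CellTiter-Glo developed 30 min at RT.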

Test [15] is described as follows: qHTS assay for cell viability of the p53RE-bla HCT-116 cell line (AID 743292). Note: % is set by controls: 0 for no effect and ±100 for the full control effect; nearly all actives have a fitted effect of over 55% in size. The conditions noted are these: p53RE-bla HCT-116 viability, ATP luminescence, 16 h; series mostly up to 95 µM. The essentials:
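Compound-exposed HCT-116 (p53RE-bla) cells, 4,000 per well, were kept 16 h at 37 C following a 5 h preincubation. Cell number was estimated from total ATP by CellTiter-Glo luminescence read after 30 min at room temperature.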

Test [16] deals with Nuclear receptor subfamily 1 group I member 2 (Rattus norvegicus) (UniProt Q9R1A7). Nature of the test: qHTS assay for small molecule activators of the rat pregnane X receptor (rPXR) signaling pathway (AID 651751; call rule not given here; note: 0% is about no effect). The following applies: rPXR reporter cells, luciferase (One-Glo), 24 h.
The nature of test [17]: qHTS assay for small molecule activators of the human pregnane X receptor (PXR) signaling pathway (AID 720659; call rule not given here; note: 0% is about no effect). The conditions noted are these: DPX-2 HepG2 CYP3A4-luciferase, 24 h; series mostly up to 92.3 µM.
In test [18] the target is Vitamin D3 receptor (Homo sapiens) (UniProt P11473). The test can be described thus: qHTS assay for small molecule agonists of vitamin D receptor signaling (AID 588543; calls by dose curve;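 note: 0% = DMSO basal and 100% = reference agonist control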). The conditions noted are these: HEK293T VDR-UAS-bla, beta-lactamase ratio, 16 h; series mostly up to 76.8 µM. The essentials: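 Measured: β-lactamase reporter activity (CCF4, 405 nm excitation, 460/530 nm emission) in HEK293T VDR-UAS-bla cells after 16 h compound exposure at 37 °C. Normalization against 50 nM 1α,25-dihydroxyvitamin D3 and DMSO; Hill-fit EC50.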

Test [19] in a line: qHTS assay for small molecule activators of the nuclear factor-kappa B (NF-kB) signaling pathway (AID 651749; active = well fitted activation curve with a large enough effect in the signal ratio; the % refers to the signal ratio; note: % of control where 0% means no effect). The conditions noted are these: NF-kB-bla ME-180 cells, beta-lactamase FRET ratio, 16 h; activation: stronger effect = higher value. In a few lines:
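Beta-lactamase reporter expression, controlled by NF-kB response elements in ME-180 cells, was quantified fluorometrically via FRET disruption; cells at 2,000/well had been incubated with 23 nL test compound for 16 hr.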

Test [20] in a line: qHTS assay for small molecule activators of the p53 signaling pathway (AID 651743; active = well fitted activation curve with a large enough effect in the signal ratio, not every such curve was filed as active; the % refers to the signal ratio; note: % of control where 0% means no effect). The following applies: HCT-116 p53RE-bla, beta-lactamase FRET ratio, 16 h; activation: stronger effect = higher value. The essentials:
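Here HCT-116 cells with an integrated p53-responsive beta-lactamase gene were incubated with compounds (16 hours, 37 C) after a 5-hour plating period; beta-lactamase activity was detected as fluorescence intensity via B/G FRET substrate.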

Records with an inconclusive call do not appear. The source made the active and inactive calls. Unless noted, calls come from the whole dose curve; as a rule, active = well fitted curve in the direction sought with a large enough effect; inconclusive = small, poorly fitted or top-dose-only effect, or another doubt; inactive = no such curve, though single readings can be large; an effect the other way counts as inactive or inconclusive.

Sequence of Retinoic acid receptor RXR-alpha (Homo sapiens) (P19793 whole entry, looked up): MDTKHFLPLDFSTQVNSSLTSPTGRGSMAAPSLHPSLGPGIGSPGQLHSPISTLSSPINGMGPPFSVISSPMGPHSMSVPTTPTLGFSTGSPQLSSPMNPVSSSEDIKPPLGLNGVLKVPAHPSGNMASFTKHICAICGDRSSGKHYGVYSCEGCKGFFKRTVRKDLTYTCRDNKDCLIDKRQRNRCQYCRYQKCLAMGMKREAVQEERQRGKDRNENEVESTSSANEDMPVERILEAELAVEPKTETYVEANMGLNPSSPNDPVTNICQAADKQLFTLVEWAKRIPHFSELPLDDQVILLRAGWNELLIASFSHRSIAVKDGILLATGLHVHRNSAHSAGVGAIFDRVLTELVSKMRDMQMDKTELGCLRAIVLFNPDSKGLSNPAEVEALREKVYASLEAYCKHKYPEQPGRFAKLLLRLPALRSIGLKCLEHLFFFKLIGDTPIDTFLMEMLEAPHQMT
Sequence of Vitamin D3 receptor (Homo sapiens) (P11473 whole entry, looked up): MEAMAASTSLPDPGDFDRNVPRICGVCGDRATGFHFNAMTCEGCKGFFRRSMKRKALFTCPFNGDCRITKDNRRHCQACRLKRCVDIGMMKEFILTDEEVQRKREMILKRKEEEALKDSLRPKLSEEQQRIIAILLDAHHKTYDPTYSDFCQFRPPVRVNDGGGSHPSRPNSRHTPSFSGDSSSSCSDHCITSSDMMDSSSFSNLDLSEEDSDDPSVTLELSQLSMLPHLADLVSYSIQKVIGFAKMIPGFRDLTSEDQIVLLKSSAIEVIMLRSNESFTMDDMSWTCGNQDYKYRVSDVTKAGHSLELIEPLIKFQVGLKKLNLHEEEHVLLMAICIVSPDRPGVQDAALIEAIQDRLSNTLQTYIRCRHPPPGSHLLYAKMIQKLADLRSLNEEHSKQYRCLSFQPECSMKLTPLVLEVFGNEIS
Sequence of Thyroid hormone receptor beta (Homo sapiens) (P10828 whole entry, looked up): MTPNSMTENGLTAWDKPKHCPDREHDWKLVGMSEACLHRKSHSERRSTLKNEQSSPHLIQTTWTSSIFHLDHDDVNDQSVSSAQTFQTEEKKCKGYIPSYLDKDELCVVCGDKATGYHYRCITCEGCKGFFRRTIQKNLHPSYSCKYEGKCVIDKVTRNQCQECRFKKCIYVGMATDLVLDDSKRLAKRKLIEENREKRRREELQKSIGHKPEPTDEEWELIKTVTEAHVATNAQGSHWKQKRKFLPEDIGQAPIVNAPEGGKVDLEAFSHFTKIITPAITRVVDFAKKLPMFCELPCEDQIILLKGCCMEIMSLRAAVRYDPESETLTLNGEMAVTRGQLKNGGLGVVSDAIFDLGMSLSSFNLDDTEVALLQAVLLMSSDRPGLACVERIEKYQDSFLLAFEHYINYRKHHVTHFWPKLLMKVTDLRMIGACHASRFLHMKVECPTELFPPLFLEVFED
Sequence of Nuclear receptor subfamily 1 group I member 2 (Rattus norvegicus) (Q9R1A7 whole entry, looked up): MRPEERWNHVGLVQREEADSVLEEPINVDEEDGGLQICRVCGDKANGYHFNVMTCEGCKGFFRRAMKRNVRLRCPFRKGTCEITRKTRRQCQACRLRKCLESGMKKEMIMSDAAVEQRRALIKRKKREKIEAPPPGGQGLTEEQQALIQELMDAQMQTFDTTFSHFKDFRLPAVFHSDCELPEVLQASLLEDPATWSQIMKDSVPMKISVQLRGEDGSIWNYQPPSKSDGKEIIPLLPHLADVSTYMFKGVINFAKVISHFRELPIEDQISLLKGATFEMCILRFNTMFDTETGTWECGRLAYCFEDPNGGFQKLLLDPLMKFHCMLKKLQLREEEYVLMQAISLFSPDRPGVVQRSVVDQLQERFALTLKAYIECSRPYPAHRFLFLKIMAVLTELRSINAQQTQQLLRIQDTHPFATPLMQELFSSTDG
Sequence of Peroxisome proliferator-activated receptor gamma (Homo sapiens) (P37231 whole entry, looked up): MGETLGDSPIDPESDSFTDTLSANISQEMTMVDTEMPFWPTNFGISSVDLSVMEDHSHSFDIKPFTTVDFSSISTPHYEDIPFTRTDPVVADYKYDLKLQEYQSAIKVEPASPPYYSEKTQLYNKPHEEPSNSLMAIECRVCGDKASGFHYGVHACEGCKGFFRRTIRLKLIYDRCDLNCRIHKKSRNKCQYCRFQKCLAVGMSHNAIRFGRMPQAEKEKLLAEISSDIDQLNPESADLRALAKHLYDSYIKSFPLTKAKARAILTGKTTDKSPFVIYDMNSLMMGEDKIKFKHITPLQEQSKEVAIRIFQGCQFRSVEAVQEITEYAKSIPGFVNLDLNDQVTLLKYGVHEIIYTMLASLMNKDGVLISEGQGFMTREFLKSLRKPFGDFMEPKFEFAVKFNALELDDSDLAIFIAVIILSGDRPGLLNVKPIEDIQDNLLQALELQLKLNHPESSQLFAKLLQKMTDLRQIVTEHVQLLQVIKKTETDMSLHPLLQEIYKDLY
Sequence of Glucocorticoid receptor (Homo sapiens) (P04150 whole entry, looked up): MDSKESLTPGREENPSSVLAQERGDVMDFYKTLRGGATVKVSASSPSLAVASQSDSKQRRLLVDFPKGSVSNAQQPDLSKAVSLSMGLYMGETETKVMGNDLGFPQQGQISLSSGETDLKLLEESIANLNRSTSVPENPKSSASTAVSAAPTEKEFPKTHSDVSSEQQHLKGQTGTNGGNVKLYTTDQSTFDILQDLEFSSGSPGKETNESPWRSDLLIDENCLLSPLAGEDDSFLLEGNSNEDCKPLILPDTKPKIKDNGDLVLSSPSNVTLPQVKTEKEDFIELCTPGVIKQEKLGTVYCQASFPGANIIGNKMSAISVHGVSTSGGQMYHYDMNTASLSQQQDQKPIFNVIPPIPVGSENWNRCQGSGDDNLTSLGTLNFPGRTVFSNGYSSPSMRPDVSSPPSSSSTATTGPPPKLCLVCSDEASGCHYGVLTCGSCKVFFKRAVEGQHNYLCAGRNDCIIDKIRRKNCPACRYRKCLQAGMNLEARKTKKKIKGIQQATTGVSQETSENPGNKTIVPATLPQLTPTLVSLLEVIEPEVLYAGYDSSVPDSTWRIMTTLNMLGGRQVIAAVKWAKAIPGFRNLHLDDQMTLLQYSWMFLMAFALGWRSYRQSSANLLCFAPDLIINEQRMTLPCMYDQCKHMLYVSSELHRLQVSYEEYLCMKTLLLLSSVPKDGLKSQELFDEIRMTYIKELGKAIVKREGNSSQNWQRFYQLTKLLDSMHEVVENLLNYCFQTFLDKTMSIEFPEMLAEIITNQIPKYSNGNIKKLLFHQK
Sequence of Peroxisome proliferator-activated receptor alpha (Homo sapiens) (Q07869 whole entry, looked up): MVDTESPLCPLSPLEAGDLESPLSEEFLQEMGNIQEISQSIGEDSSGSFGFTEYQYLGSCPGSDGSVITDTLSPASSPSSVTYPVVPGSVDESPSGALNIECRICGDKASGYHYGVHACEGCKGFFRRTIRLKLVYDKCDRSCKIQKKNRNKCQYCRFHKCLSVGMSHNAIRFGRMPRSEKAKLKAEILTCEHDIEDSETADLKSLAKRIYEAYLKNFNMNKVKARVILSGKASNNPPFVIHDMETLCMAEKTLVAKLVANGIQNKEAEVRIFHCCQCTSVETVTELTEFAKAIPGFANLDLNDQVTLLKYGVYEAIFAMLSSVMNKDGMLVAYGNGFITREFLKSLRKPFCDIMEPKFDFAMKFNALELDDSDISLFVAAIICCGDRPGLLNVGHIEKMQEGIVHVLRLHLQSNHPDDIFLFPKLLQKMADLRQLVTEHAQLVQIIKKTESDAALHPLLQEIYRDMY

`CCCCCCOCCOCCO`: the activation in test [1] was -12.5% (inactive); in test [10], -0.48% (inactive). The Potency entry in test [2], in test [5], in [7], in test [12] and in [15] was “inactive” each time. For the same compound, the max response in test [3] was -32.9%; in [6], -8.61%; in test [8] it was -13.6%; in test [9], 2.18% (inactive); in test [11], 0.465% (inactive); in test [13] it was -7.8% (inactive). Besides, the max response in test [14] is -5.42% (inactive); in test [16] it was -1.74% (inactive). In addition, the result in test [4] and in test [17] was inactive.

With `Cc1ccc(N)c(S(=O)(=O)O)c1`, the activation in [1] is -5.18% (inactive); in test [19], 0.0519% (inactive); in test [10], 8.24% (inactive). Also, the Potency result in test [2], in [5], in test [7] and in [15] was “inactive” in each case. Besides, the max response in test [3] is 11.7%; in [6], -0.582%; in test [8] it was 1.46%; in test [11], -5.19% (inactive); in [13], -14.4% (inactive); in test [14], -6.79% (inactive). Further, the max response in [16] is 3.5% (inactive). In addition, the outcome in [4], in test [18] and in [17] was inactive.

Turning to `CC(C)=CCC/C(C)=C\CO`, the activation in [1] was -1.71% (inactive); in [20] it was 1.13% (inactive); in [19], -1.2% (inactive); in test [10], 0.559% (inactive). In addition, the Potency entry in test [2], in test [5], in [7], in test [12] and in [15] was “inactive” throughout. Besides, the max response in test [3] is 2.44%; in [6], -16.1%; in test [8], -11.3%; in [9] it was -2.37% (inactive); in test [11], -0.763% (inactive); in test [13] it was -3.82% (inactive). The max response in [14] is -0.935% (inactive); in test [16] it was 2.57% (inactive). Moreover, the result in [4] and in test [18] was inactive.

Regarding `O=C1NC(=O)C(Cc2ccc(OCCN3COc4ccccc4C3=O)cc2)S1` (stereo not drawn), the activation in test [1] was 5.15% (inactive); in test [20] it was 0.726% (inactive); in [19] it was 0.424% (inactive); in test [10] it was 13.4% (inactive). Besides, the Potency result in test [2], in test [7] and in [15] was “inactive” in each case. Moreover, the max response was 33.2% in test [8], -6.38% (inactive) in test [13], -10.2% (inactive) in test [14] and 1.08% (inactive) in test [16]. Moreover, the Potency in test [11] is 17.8 µM (active).

Turning to `O=C(O)C1(C(=O)Nc2ccc(Cl)cc2Cl)CC1`, in test [5], the Potency is 44.7 µM (active). Further, the outcome in test [18] and in test [17] was inactive. For the same compound, the Potency result in [7] and in test [15] was “inactive” throughout. Further, the max response in [8] was 8.82%; in [9], 9.68% (inactive); in test [13] it was -1.63% (inactive); in [14], -9.45% (inactive). Moreover, the activation in [19] was -1.09% (inactive).

`C=C(C)C(=O)OCC(CC)(COC(=O)C(=C)C)COC(=O)C(=C)C`: the activation was 3.82% (inactive) in [1], -3.72% (inactive) in test [20], 0.727% (inactive) in [19] and -0.628% (inactive) in test [10]. In addition, the max response in test [3] is 9.24%; in test [6] it was -12.4%; in test [8], -6.08%; in [9], 13.1% (inactive); in [11] it was -3.37% (inactive); in [13] it was -12% (inactive). Moreover, the values for the max response in test [14] and in test [16] were -15.9% (inactive) and -1.04% (inactive), respectively. The outcome in test [4] and in [17] was inactive. The Potency result in test [5], in test [7], in test [12] and in test [15] was “inactive” throughout.
